# High-throughput results as filed in PubChem BioAssay.
# The entries come from a sample that favours hits as a whole.
# Shiga inhibitor: Shiga toxin inhibition. Vero cells, Shiga toxin protein synthesis inhibition reporter. inhibition, % at 38.7 µM. actives 9.2% (n = 290,000). AID 2315; in the data active = inhibition mostly above about 28%, no sharp cut-off; inactive = mostly below about 43%; also: 0% is about no effect
# AMA1 RON2 block: inhibitors of Plasmodium falciparum AMA1-RON2 interaction; AlphaScreen AMA1-biotinylated RON2 peptide binding; actives 0.2% (n = 360,000); Potency, µM (doses to about 58.2 µM), for inactives: at the highest dose activity change, negative = inhibition, actives largely listed as inhibitors; AID 720542; active = well fitted inhibition curve with a large enough effect; inconclusive = small, poorly fitted or top-dose-only effect; inactive = no such curve, though single readings can be large or run the other way;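 also: potency is read from the fitted curve at half-maximal effect; 0% = vehicle wells and -100% = peptide control; nearly all actives have a fitted effect of over 45% in size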
#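 AMA1 (3D7) with his tag at 25 nM final met compounds first, then biotinylated RON2 peptide at 25 nM; detection used donor plus acceptor beads, 10 µg/mL apiece, read by AlphaScreen after 30 min at room temperature.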
# LASV entry inh: blocks Lassa virus binding to or entry into cells. Lassa virus pseudotype entry inhibition, cell reporter. actives 1.2% (n = 300,000). Potency, µM (series often up to 37.9 µM), inactives show at the top dose activity change, negative = inhibition, hits mostly inhibitors; calls by dose curve; tested in HEK293 cells; also: potency is read from the fitted curve at half-maximal effect; % is scaled to controls: 0 for no effect and ±100 for the full control effect; nearly all actives have a fitted effect of over 50% in size
# Cycloheximide cs: affects cycloheximide protein synthesis inhibition readout, counter-screen; cell reporter, cycloheximide protein synthesis inhibition counterscreen; max response, %; actives 12% (n = 300,000); AID 2314; in the data active = max response mostly above about 13%, no sharp cut-off; inactive = mostly below about 14%; also: read at 38.3 µM for the half of the compounds with a filed dose; 0% is about no effect
# MARV entry inh: inhibitors of Marburg virus binding or cell entry | Marburg virus pseudotyped entry inhibition, cell reporter | Potency, µM (series often up to 37.8 µM), without a hit: at the top dose activity change, negative = inhibition, hits mostly inhibitors | actives 1.8% (n = 300,000); calls by dose curve; tested in HEK293 cells; also: potency is read from the fitted curve at half-maximal effect; % is scaled to controls: 0 for no effect and ±100 for the full control effect
# * hit, by the source's call; ? = inconclusive; / = not tested or not shown; [ ] = remark or other dose.
SMILES,Shiga inhibitor,AMA1 RON2 block,LASV entry inh,Cycloheximide cs,MARV entry inh
CCOC(=O)CN1C(=O)[C@@]2(CC(C)=CC[C@@H](COc3ccccc3)O2)c2ccccc21,/,/,?,/,-19.5%[14.2 µM]
Cc1cc(C)c(OCC(=O)Nc2nnc(C3CC3)s2)c(C)c1,/,2.0%,-1.5%,/,9.7%[46.1 µM]
CCOc1ccc(N/C=C/C(=O)c2ccc(OC)cc2)cc1,131.9*,-8.7%,-16.9%[46.1 µM],19.5*,18.6%[46.1 µM]
COc1ccc(CNC(=O)CN(Cc2ccccc2)S(=O)(=O)c2ccc(Cl)cc2)cc1,7.9,1.9%,-18.1%,2.8,-11.7%
CCC(=O)N1CCN(c2ccc(NC(=O)c3ccc(-c4ccccc4)cc3)cc2)CC1,-17.9,/,/,-0.4,-2.8%
Cc1ccc(C2C(/C=C3/SC(=S)NC3=O)=C(c3cccs3)Oc3ccccc32)cc1 (stereo not given),-7.0,-5.0%,?,-3.2,?
CC(=O)Nc1ccc(NC(=O)c2ccco2)cc1,71.2*,-19.1%,?,30.7*,18.5%
Cc1cc(NC(=O)c2cc(-c3cccs3)on2)no1,114.2*,-4.8%,-14.5%,28.5*,4.5%
COc1ccc(-c2cc(C(=O)NCCCn3ccnc3)no2)cc1OC,-9.2,-3.2%,1.3%,-2.2,?
O=C(Cc1ccccc1Cl)Nc1nc2ccccc2[nH]1,30.7*,34.3%,?,31.0*,10.0%
Cc1occc1C(=O)NC1CCCCCC1,51.4,-2.8%,6.1%,16.8,?
COc1ccc(OCc2cc(C(=O)NCC(C)Oc3cccnc3)no2)c(Cl)c1 (stereo not given),43.3*,4.2%,?,32.3*,?
O=C(CCC1N=C2c3ccccc3N=C(SCC(=O)Nc3ccccc3F)N2C1=O)NCc1ccco1 (stereo not given),/,/,-4.2%[46.1 µM],/,4.4%[46.1 µM]
COCCCNC(=O)CCc1c(C)c2cc3c(C)coc3cc2oc1=O,-1.5,-8.0%,4.6%[46.1 µM],-0.9,-4.3%[46.1 µM]
CC(=O)c1cccc(-c2ccnc3c2CC(C(=O)NCc2ccco2)O3)c1 (stereo not given),/,-5.7%,/,/,/
COc1ccc(/C=N\NC(=O)COc2ccccc2)c(C(=O)O)c1OC,-4.9,-19.9%,-8.0%[46.1 µM],-5.8,8.0%[46.1 µM]
O=C(/C=C/Nc1ccc(F)cc1F)c1cccs1,48.7*,-1.1%,1.41µM*,46.3*,?
O=C1CC(c2ccc(F)cc2)CC2=C1C(c1ccc([N+](=O)[O-])o1)Nc1ccccc1N2 (stereo not given),17.7,-8.8%,?,11.8*,10µM*
Oc1ccccc1-c1cc(C(F)(F)C(F)F)[nH]n1,28.1*,5.9%,-11.6%,22.5*,?
COc1ccc(C(=O)Nc2ccc3c(c2)nc2n3CCSC2)cc1,86.0*,7.6%,-4.9%,44.7*,?
O=C(Nc1cccc(O)c1)c1cc(-c2ccc3c(c2)OCO3)on1,-1.9,0.0%,?,2.6,?
Fc1ccccc1CCNCc1cccc(Cl)c1Cl,26.6,0.5%,15.2%,18.5*,1.5%
CC/C(=N/O)C(=O)c1ccc(Br)cc1,25.1,8.0%,8.91µM*,7.9,1.2%[46.1 µM]
CC(=O)Nc1cccc(/C(C)=N/NC(=O)c2cc(-c3ccncc3)nc3ccccc23)c1,-9.5,20.3%,?,-1.5,4.3%[46.1 µM]
Cc1ccccc1N=Nc1ccc(O)c2ncccc12,1.6,26.4%[11.6 µM],?,-3.5,5.62µM*
SMILES,Shiga inhibitor,AMA1 RON2 block,LASV entry inh,Cycloheximide cs,MARV entry inh
COc1ccc(-c2nnc(SCC(=O)Nc3ccccc3OC)o2)cc1,57.6*,-20.4%,-26.4%,24.8*,?
CCc1nnc(SCc2nc(-c3ccc(OC)cc3)oc2C)c2cc3sccc3n12,/,/,17.6%[46.1 µM],/,/
COc1ccccc1C(=O)Nc1nc2ccccc2[nH]1,-27.7,0.2%,?,-11.1,?
Cc1ccccc1C(=O)c1cccn1CC(=O)NCc1ccccc1Cl,49.6*,25.5%,/,21.6*,/
Cc1ccc(N(C(=O)CCl)C(C(=O)NC2CCCCC2)c2cccnc2)cc1C (stereo not given),-1.3,-5.9%,7.94µM*,2.2,?
COc1ccccc1N1CCN(C(=O)Nc2cccc(C)c2)CC1,66.0,1.7%,1.3%,16.1,?
COc1ccc(/C=N/N=C2/NC(=O)C(CC(=O)O)S2)cc1OCc1ccc(Cl)cc1Cl (stereo not given),-2.8,30.9%,-3.5%,-3.9,1.12µM*
CC1CCCCC1NC(=O)Cn1cccc1C(=O)c1ccccc1 (stereo not given),24.9,0.0%,0.5%[46.1 µM],15.5*,-6.4%[46.1 µM]
O=C(Nc1ccc2c3c(cccc13)CC2)c1ccco1,52.9,42.9%,?,18.8*,?
